About 3,300 (8.5%) of roughly 39,000 compounds were called active. The sample holds actives, similar compounds and a random draw of the others, so the mix is not that of the screen.
These compounds were tested on HepG2 (assay: cytotoxicity call (relative viability < 0.9)). Conditions: 10 µM.
For `C[C@@H]1CN([C@H](C)CO)C(=O)c2cc(NC(=O)CCN3CCOCC3)ccc2O[C@H]1CN(C)C(=O)Nc1ccccc1`, the cytotoxicity call was “inactive”.
For `N=C(N)Nc1nc(=O)c2ccccc2s1`, the cytotoxicity call was “inactive”.
`CCCNC(=O)N[C@@H]1CC[C@@H](CC(=O)N2CCN(C)CC2)O[C@@H]1CO` was tested, and the cytotoxicity call was “inactive”.
In the case of `CNC[C@@H]1OCCCC[C@H](C)Oc2ccc(NC(=O)c3ccncc3)cc2C(=O)N([C@@H](C)CO)C[C@@H]1C`, the cytotoxicity call is reported as “inactive”.
`CCSC(=O)NC1CCCCC1` was tested, and the cytotoxicity call was “inactive”.
With `C[C@H](CO)N1C[C@H](C)[C@@H](CN(C)C(=O)Nc2ccc3c(c2)OCO3)OCCCC[C@H](C)Oc2ccc(NS(=O)(=O)c3ccc(F)cc3)cc2C1=O` the cytotoxicity call was “inactive”.
`O=C(O[C@@H]1O[C@H]2COC(=O)c3cc(O)c(O)c(O)c3-c3c(cc(O)c(O)c3O)C(=O)O[C@@H]([C@H]1O)[C@@H]2OC(=O)c1cc(O)c(O)c(O)c1-c1c(C(=O)O)cc(O)c(O)c1O)c1cc(O)c(O)c(O)c1` was tested, and the cytotoxicity call was “active”.
With `O=C(C[C@@H]1CC[C@H]2[C@@H](COC[C@@H](O)CN2C(=O)Nc2ccc3c(c2)OCO3)O1)N1CCN(c2ccccc2)CC1` the cytotoxicity call was “inactive”.
`COc1cc2c(NC3CCN(C)CC3)nc(N3CCCN(C)CC3)nc2cc1OCCOCCN(C)C` was tested, and the cytotoxicity call was “inactive”.
`C[C@H](CO)N1C[C@H](C)[C@H](CN(C)Cc2ccncc2)OCCCC[C@H](C)Oc2ccc(NC(=O)Nc3ccccc3)cc2C1=O` was tested, and the cytotoxicity call was “inactive”.
For `NC(=O)[C@H]1C[C@@H]2C=C[C@H]1C2`, the cytotoxicity call was “inactive”.
In the case of `C[C@H](CO)N1C[C@H](C)[C@@H](CN(C)C(=O)Nc2ccc(F)cc2)OCCCC[C@H](C)Oc2ccc(NC(=O)Nc3ccccc3)cc2C1=O`, the cytotoxicity call is reported as “inactive”.
In the case of `Cc1noc(C)c1NC(=O)Nc1ccc2c(c1)C(=O)N([C@@H](C)CO)C[C@H](C)[C@H](CN(C)Cc1ccc(C(F)(F)F)cc1)O2`, the cytotoxicity call is reported as “inactive”.
In the case of `COc1cccc(S(=O)(=O)N(C)C[C@H]2Oc3ncc(C#CC(C)C)cc3C(=O)N([C@H](C)CO)C[C@@H]2C)c1`, the cytotoxicity call is reported as “inactive”.
For `C[C@@H]1CCCCO[C@@H](CN(C)C(=O)NC2CCCCC2)[C@@H](C)CN([C@@H](C)CO)C(=O)c2cc(NS(=O)(=O)c3ccc(F)cc3)ccc2O1`, the cytotoxicity call was “inactive”.
With `C[C@H]1CN([C@@H](C)CO)C(=O)c2cccc(NC(=O)Nc3ccc4c(c3)OCO4)c2O[C@H]1CN(C)Cc1ccc(Oc2ccccc2)cc1` the cytotoxicity call was “active”.
`Cc1noc(C)c1S(=O)(=O)Nc1ccc2c(c1)C(=O)N([C@H](C)CO)C[C@H](C)[C@@H](CN(C)C(=O)Nc1cccc3ccccc13)OCCCC[C@H](C)O2` was tested, and the cytotoxicity call was “active”.
In the case of `COCC(=O)N(C)C[C@H]1Oc2cc(C#Cc3ccccc3)ccc2S(=O)(=O)N([C@H](C)CO)C[C@H]1C`, the cytotoxicity call is reported as “inactive”.
In the case of `C[C@@H]1CN([C@H](C)CO)C(=O)Cc2cc(NC(=O)Nc3ccc4c(c3)OCO4)ccc2O[C@H]1CN(C)Cc1ccc(-c2ccccc2)cc1`, the cytotoxicity call is reported as “inactive”.
For `C[C@@H]1CCCCO[C@@H](CN(C)C(=O)Nc2ccc(F)cc2)[C@H](C)CN([C@H](C)CO)C(=O)c2cc(NC(=O)Nc3ccc(F)cc3)ccc2O1`, the cytotoxicity call was “inactive”.
For `Cc1ccc(S(=O)(=O)Nc2ccc3c(c2)C(=O)N([C@@H](C)CO)C[C@H](C)[C@@H](CN(C)C(=O)NC2CCCCC2)OCCCC[C@H](C)O3)cc1`, the cytotoxicity call was “active”.
In the case of `Cc1ccc(S(=O)(=O)Nc2ccc3c(c2)C(=O)N([C@H](C)CO)C[C@@H](C)[C@H](CN(C)Cc2ccc(-c4ccccc4)cc2)O3)cc1`, the cytotoxicity call is reported as “inactive”.
With `CC(C)(C)S(=O)N1Cc2cc(C(=O)NCc3ccc4c(c3)OCO4)nc(-c3cccc(-c4cccc(F)c4)c3)c2[C@@H]1CCO` (some centres not stated) the cytotoxicity call was “active”.
`C[C@H](CO)N1C[C@H](C)[C@@H](CN(C)C(=O)NC2CCCCC2)Oc2ccc(NC(=O)Cn3cnnn3)cc2C1=O` was tested, and the cytotoxicity call was “inactive”.
For `C[C@@H]1CCCCO[C@H](CN(C)CC2CCCCC2)[C@H](C)CN([C@@H](C)CO)C(=O)c2cc(NC(=O)Cc3ccccc3)ccc2O1`, the cytotoxicity call was “inactive”.
For `COc1ccc([C@@H](O)[C@@H](CCO)OC)cc1O`, the cytotoxicity call was “inactive”.
`C[C@@H]1CN([C@@H](C)CO)C(=O)Cc2cc(NS(=O)(=O)c3ccc(Cl)cc3)ccc2O[C@@H]1CN(C)Cc1ccc(-c2ccccc2)cc1` was tested, and the cytotoxicity call was “inactive”.
For `C[C@@H]1CN([C@@H](C)CO)S(=O)(=O)c2ccc(C#CC(C)(C)O)cc2O[C@@H]1CN(C)C(=O)C1CCCCC1`, the cytotoxicity call was “inactive”.
`COc1cccc(C#Cc2ccc3c(c2)O[C@H](CN(C)C(C)=O)[C@H](C)CN([C@@H](C)CO)S3(=O)=O)c1` was tested, and the cytotoxicity call was “inactive”.
In the case of `CC(C)NC(=O)N(C)C[C@@H]1Oc2c(NC(=O)Nc3ccc4c(c3)OCO4)cccc2C(=O)N([C@H](C)CO)C[C@@H]1C`, the cytotoxicity call is reported as “inactive”.
`CCC(C)C(=O)OC1CC(C)C=C2C=CC(C)C(CCC3CC(O)CC(=O)O3)C21` (configuration not stated) was tested, and the cytotoxicity call was “inactive”.
With `C[C@@H]1CN([C@@H](C)CO)C(=O)c2cc(NC(=O)c3ccncc3)ccc2O[C@@H](C)CCCCO[C@@H]1CN(C)Cc1ccccc1` the cytotoxicity call was “inactive”.
With `C[C@@H]1CN([C@H](C)CO)C(=O)c2cc(NC(=O)c3ccccc3)ccc2O[C@@H](C)CCCCO[C@H]1CN(C)S(=O)(=O)c1ccc(F)cc1` the cytotoxicity call was “active”.
`C[C@@H]1CN([C@H](C)CO)S(=O)(=O)c2ccc(C#Cc3ccncc3)cc2O[C@@H]1CN(C)S(=O)(=O)c1ccc(F)cc1` was tested, and the cytotoxicity call was “active”.
In the case of `COc1ccc2c3c([nH]c2c1)[C@@H](CO)N(C[C@]13CCN(CC1)Cc1ccc(cc1)F)C(=O)Nc1ccc(cc1)F`, the cytotoxicity call is reported as “active”.
For `C[C@@H]1CN([C@H](C)CO)C(=O)c2cc(NC(=O)Nc3ccc4c(c3)OCO4)ccc2O[C@@H](C)CCCCO[C@@H]1CN(C)S(=O)(=O)c1ccccc1`, the cytotoxicity call was “inactive”.
In the case of `COCC#Cc1ccc2c(c1)O[C@H](CN(C)S(=O)(=O)c1cccc(OC)c1)[C@@H](C)CN([C@@H](C)CO)S2(=O)=O`, the cytotoxicity call is reported as “inactive”.
`Cc1ccc(S(=O)(=O)N(C)C[C@H]2Oc3ccc(NS(=O)(=O)c4cn(C)cn4)cc3CC(=O)N([C@H](C)CO)C[C@@H]2C)cc1` was tested, and the cytotoxicity call was “inactive”.
For `Cn1ccc2ccc(CN)cc21`, the cytotoxicity call was “inactive”.
`CCCC(=O)Nc1ccc2c(c1)OC[C@@H](C)N(Cc1ccc(-c3ccccn3)cc1)C[C@@H](C)[C@H](OC)CN(C)C2=O` was tested, and the cytotoxicity call was “inactive”.
`CN(C)Cc1cn(CC[C@H]2CC[C@@H](NS(=O)(=O)c3ccccc3)[C@@H](CO)O2)nn1` was tested, and the cytotoxicity call was “inactive”.
For `COc1ccc(OCCC(=O)NN)cc1`, the cytotoxicity call was “inactive”.
`COc1ccc([Si](C)(C)[C@@H]2[C@@H](CCO)O[C@]3(C(=O)N(Cc4cccc(N5C(=O)c6cccc7cccc5c67)c4)c4ccccc43)[C@H]2C)cc1` was tested, and the cytotoxicity call was “active”.
In the case of `CNC[C@@H]1OCCCC[C@@H](C)Oc2ccc(NS(=O)(=O)c3cn(C)cn3)cc2C(=O)N([C@H](C)CO)C[C@@H]1C`, the cytotoxicity call is reported as “inactive”.
With `C[C@@H]1CN([C@H](C)CO)C(=O)c2cc(NC(=O)NC3CCCCC3)ccc2O[C@@H]1CN(C)S(C)(=O)=O` the cytotoxicity call was “inactive”.
For `O=C(N[C@@H]1CC[C@H](CCNS(=O)(=O)c2ccc(F)cc2)O[C@H]1CO)C1CC1`, the cytotoxicity call was “inactive”.
`C[C@H]1CN([C@@H](C)CO)C(=O)Cc2cc(NS(=O)(=O)c3ccc(Cl)cc3)ccc2O[C@H]1CN(C)Cc1ccc(Cl)c(Cl)c1` was tested, and the cytotoxicity call was “active”.

Source: the antibiotic and cytotoxicity screens of Wong et al. (2023)
